Measurements published in PubChem BioAssay (EPA / NIEHS).
Results filed as inconclusive are left out. The source made the active and inactive calls. The calls were made as follows, unless noted: active = hit-call score of the fitted dose curve at least 0.9, where 1 is the maximum; inconclusive = response in the unintended direction; inactive = score below 0.9.

Key:
[1] = molecular target: Cellular tumor antigen p53 (Homo sapiens) (UniProt P04637); test: TOX21_p53_BLA_p5_ratio: Tox21 HCT-116 p53 Agonism Beta-lactamase Assay, Ratio, Phase 5 (AID 2283599)
Sequence of Cellular tumor antigen p53 (Homo sapiens) (P04637 whole entry, looked up): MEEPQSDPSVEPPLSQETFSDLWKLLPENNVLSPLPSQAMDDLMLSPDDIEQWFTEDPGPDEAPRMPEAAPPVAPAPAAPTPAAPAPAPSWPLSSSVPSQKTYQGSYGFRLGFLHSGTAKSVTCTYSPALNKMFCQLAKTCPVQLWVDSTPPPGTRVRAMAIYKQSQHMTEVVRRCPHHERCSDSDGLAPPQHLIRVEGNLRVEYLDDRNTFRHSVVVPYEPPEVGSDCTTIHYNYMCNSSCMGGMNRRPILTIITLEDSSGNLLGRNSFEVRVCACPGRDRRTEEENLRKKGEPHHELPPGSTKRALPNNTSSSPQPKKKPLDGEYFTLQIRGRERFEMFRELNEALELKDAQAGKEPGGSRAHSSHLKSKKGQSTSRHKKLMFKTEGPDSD
In short: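 HCT-116 cells carrying a p53-inducible beta-lactamase reporter were seeded at 4000 cells/well and dosed after 5 h with compound in DMSO (217-fold dilution). After 16 h at 37C, CCF4-AM substrate was added for 2 h, and the 460/530 nm emission ratio was scored as gain-of-signal versus DMSO.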

[2] = TOX21_p53_BLA_p5_viability: Viability Assessment in the Tox21 HCT-116 p53 Agonism Beta-lactamase Assay, Phase 5 (AID 2283600)
In short: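 Counter-readout for cytotoxicity: ATP-dependent luminescence from CellTiter-Glo, read in the beta-lactamase wells after 30 min at RT, following a 16 h compound exposure at 37C.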

[3] = molecular target: Cellular tumor antigen p53 (Homo sapiens) (UniProt P04637); test: TOX21_p53_BLA_p4_ratio: Tox21 HCT-116 p53 Agonism Beta-lactamase Assay, Ratio, Phase 4 (AID 2283601)
In short: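 HCT116 cells carrying an inducible beta-lactamase reporter were plated at 4000 cells/well, rested 5 h, then exposed to compounds in DMSO (217-fold dilution) for 16 h at 37C. CCF4-AM substrate was loaded 2 h at room temperature; 460/530 nm emission ratio scored gain-of-signal versus DMSO.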

[4] = Tanguay_ZF_120hpf_MORT_legacy: (Legacy) Oregon State University Tanguay Lab 120 Hour Post-fertilization zebrafish Assay for Mortality (AID 2283633)
In short: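 Mortality endpoint from a multiplexed whole-embryo zebrafish screen. Dechorionated wild-type embryos received compound at 6 hpf and remained under static exposure at 28C until 120 hpf, with death noted as a present/absent call.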

[5] = Tanguay_ZF_120hpf_YSE_legacy: (Legacy) Oregon State University Tanguay Lab 120 Hour Post-fertilization zebrafish Assay for Yolk Sac Edema (AID 2283634)
In short: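 Readout: presence or absence of yolk sac edema at 120 hpf, fitted upward against DMSO controls. Exposure ran statically from 6 hpf in dechorionated embryos kept at 28C.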

[6] = Tanguay_ZF_120hpf_EYE_legacy: (Legacy) Oregon State University Tanguay Lab 120 Hour Post-fertilization zebrafish Assay for Eye Malformation (AID 2283636);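 also: binary presence or absence of eye malformation scored by brightfield in 120 hpf larvae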
In short: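 Dechorionated wild-type Tropical 5D zebrafish embryos were exposed statically from 6 hpf, one per well, to 120 hpf at 28C in sealed, foil-covered plates with 0.64% DMSO. Eye malformation was scored present/absent by brightfield microscopy against DMSO controls.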

[7] = Tanguay_ZF_120hpf_SNOU_legacy: (Legacy) Oregon State University Tanguay Lab 120 Hour Post-fertilization zebrafish Assay for Snout Malformation (AID 2283637)
In short: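 Tropical 5D wild-type zebrafish embryos, dechorionated with pronase at 4 hpf, were exposed singly from 6 hpf to 120 hpf statically at 28C in 0.64% DMSO. Snout malformation was scored present/absent by brightfield microscopy, fitted against DMSO.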

[8] = Tanguay_ZF_120hpf_JAW_legacy: (Legacy) Oregon State University Tanguay Lab 120 Hour Post-fertilization zebrafish Assay for Jaw Malformation (AID 2283638)
In short: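 Static waterborne exposure of dechorionated wild-type (Tropical 5D) zebrafish from 6 to 120 hpf at 28C, 0.64% DMSO vehicle; 5uM trimethyltin chloride served as positive control. Jaw morphology recorded as binary at 120 hpf.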

[9] = Tanguay_ZF_120hpf_PE_legacy: (Legacy) Oregon State University Tanguay Lab 120 Hour Post-fertilization zebrafish Assay for Pericardial Edema (AID 2283640)
In short: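 Read-out is the presence or absence of pericardial edema at 120 hpf under brightfield, with gain of signal fitted against DMSO controls. Larvae (5D wild-type) were statically exposed at 28C with 0.64% final DMSO.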

[10] = Tanguay_ZF_120hpf_SOMI_legacy: (Legacy) Oregon State University Tanguay Lab 120 Hour Post-fertilization zebrafish Assay for Somite Malformation (AID 2283647)
In short: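 5D WT zebrafish; chorion removed 4 hpf; 1 embryo/well from 6 hpf; static exposure to 120 hpf, 28C, 0.64% DMSO final. Endpoint: somite malformation, binary, brightfield. Mortality excluded.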

[11] = Tanguay_ZF_120hpf_CFIN_legacy: (Legacy) Oregon State University Tanguay Lab 120 Hour Post-fertilization zebrafish Assay for Caudal Fin Malformation (AID 2283649)
In short: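 Embryos were collected from Tropical 5D wild-type adults and dechorionated at 4 hpf. At 6 hpf each was exposed, one per well, at 0.64% DMSO and 28C. At 120 hpf fin morphology was scored; dead embryos were excluded.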

[12] = Tanguay_ZF_120hpf_CIRC_legacy: (Legacy) Oregon State University Tanguay Lab 120 Hour Post-fertilization zebrafish Assay for Circulatory Malformation (AID 2283651)
In short: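 Dechorionated wild-type 5D zebrafish embryos, one per well, statically exposed from 6 to 120 hpf at 28C with 0.64% DMSO; circulatory malformation scored present/absent by brightfield microscopy at 120 hpf, dead embryos excluded.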

[13] = read-out: kallikrein-3 (KLK3), KLK3 (gene 354); test: LTEA_HepaRG_KLK3: Life Technologies and Expression Analysis (LTEA) Assay for kallikrein-3 (KLK3) using HepaRG (AID 2283652; active = hit-call score of the fitted dose curve at least 0.9, where 1 is the maximum; inactive = score below 0.9); conditions: mRNA level, 48 h; actives raise or lower the signal
In short: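 Differentiated human HepaRG cells in serum-free induction medium exposed 48 h in duplicate, eight-point half-log series from 100 uM in 0.5% DMSO. KLK3 mRNA by qRT-PCR, normalised to ACTB, GAPDH, POLR2A; bidirectional fit versus DMSO.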

[14] = read-out: solute carrier (SLC22A6), SLC22A6 (gene 9356); test: LTEA_HepaRG_SLC22A6: Life Technologies and Expression Analysis (LTEA) Assay for solute carrier (SLC22A6) using HepaRG (AID 2283653; active = hit-call score of the fitted dose curve at least 0.9, where 1 is the maximum; inactive = score below 0.9); conditions: mRNA level, 48 h; actives raise or lower the signal
In short: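 This endpoint tracks SLC22A6 mRNA induction or suppression in human HepaRG cultures after 48 h dosing, concentrations reaching 100 uM. Values derive from bidirectional fitting against DMSO controls.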

[15] = TOX21_p53_BLA_p4_viability: Viability Assessment in the Tox21 HCT-116 p53 Agonism Beta-lactamase Assay, Phase 4 (AID 2283597);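 also: hits lower the luminescence signal meaning cytotoxicity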
In short: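 Compound exposure of HCT116 cells lasts 16 h at 37C, 5% CO2, with DMSO stocks diluted 217-fold. Cellular ATP is then quantified by CellTiter-Glo luminescence after 30 min at room temperature.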

[16] = molecular target: Cellular tumor antigen p53 (Homo sapiens) (UniProt P04637); test: TOX21_p53_BLA_p3_ratio: Tox21 HCT-116 p53 Agonism Beta-lactamase Assay, Ratio, Phase 3 (AID 2283596)
In short: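 HCT116 p53-bla cells (4000/well) given compound in DMSO (217-fold dilution) after 5 h, incubated 16 h at 37C. CCF4-AM substrate 2 h at room temperature; 460/530 nm emission ratio, gain fitted against DMSO.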

[17] = Tanguay_ZF_120hpf_AXIS_legacy: (Legacy) Oregon State University Tanguay Lab 120 Hour Post-fertilization zebrafish Assay for Body Axis Malformation (AID 2283635)
In short: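 Static 6–120 hpf chemical exposure of dechorionated wild-type 5D zebrafish, one per well at 28C; morphology endpoint scored binary at 120 hpf relative to DMSO control.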

[18] = Tanguay_ZF_120hpf_OTIC_legacy: (Legacy) Oregon State University Tanguay Lab 120 Hour Post-fertilization zebrafish Assay for Otic Vesicle Malformation (AID 2283639)
In short: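 Tropical 5D wild-type zebrafish embryos statically exposed in 0.64% DMSO at 28C until 120 hpf; 5uM trimethyltin chloride as positive control. Otic vesicle malformation scored present/absent by brightfield; dead embryos not scored; gain fitted versus DMSO.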

[19] = Tanguay_ZF_120hpf_PFIN_legacy: (Legacy) Oregon State University Tanguay Lab 120 Hour Post-fertilization zebrafish Assay for Pectoral Fin Malformation (AID 2283648);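 also: each larva judged yes or no for fin defect by brightfield with dead larvae skipped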
In short: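 Tropical 5D wild-type embryos, dechorionated with pronase at 4 hpf, were placed singly in wells at 6 hpf and statically exposed until 120 hpf at 28C, sealed and dark, with 0.64% (vol/vol) final DMSO; pectoral fin malformation scored present/absent.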

[20] = Tanguay_ZF_120hpf_PIG_legacy: (Legacy) Oregon State University Tanguay Lab 120 Hour Post-fertilization zebrafish Assay for Pigmentation Malformation (AID 2283650)
In short: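 Tropical 5D wild-type zebrafish embryos, dechorionated with pronase at 4 hpf, were exposed singly from 6 hpf to 120 hpf statically at 28C in sealed, dark plates with 0.64% DMSO; pigmentation scored present/absent by brightfield microscopy, fitted against DMSO.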

Measured: outcome

NC(=O)O
inactive: [1] | [2] | [3] | [4] | [5] | [6] | [7] | [8] | [9] | [10] | [11] | [12] | [13] | [14]

CCOP(=O)(CN(CCO)CCO)OCC
inactive: [15]

CC(C)CCCCCCOC(=O)c1ccccc1C(=O)OCCCCCCC(C)C
inactive: [15]

BrCCBr
inactive: [16] | [2] | [3]

Cl/C=C/Cl
inactive: [16] | [2] | [3]

ClCc1ccccn1
inactive: [15] | [1] | [2] | [3]

CC(C)(OO)c1ccccc1
inactive: [16] | [1] | [3] | [4] | [5] | [17] | [6] | [7] | [8] | [18] | [9] | [10] | [19] | [11] | [20] | [12]

CNC(=O)O/N=C/C(C)(C)S(C)=O (stereo unspecified)
inactive: [16] | [1] | [3]

O=[N+]([O-])c1ccc2c3c(cccc13)CC2
inactive: [16] | [1] | [3]

Cc1ccccc1C(=O)Nc1cccc(OC(C)C)c1
inactive: [15] | [1] | [2] | [3]

ClC1(Cl)C2(Cl)C3(Cl)C4(Cl)C(Cl)(Cl)C5(Cl)C3(Cl)C1(Cl)C5(Cl)C24Cl (stereo unspecified)
inactive: [15] | [2] | [3] | [4] | [5] | [17] | [6] | [7] | [8] | [18] | [9] | [10] | [19] | [11] | [20] | [12] | [13] | [14]

CCC(=O)c1ccccc1
inactive: [15] | [1] | [2]

CCOC(=O)CP(=O)(OCC)OCC
inactive: [16] | [3]

CC(C)OC(=O)Nc1ccccc1
inactive: [16] | [1] | [3]

NN=C(N)N
inactive: [16] | [1] | [3]

COC(=O)Cc1ccccc1
inactive: [16] | [3]

CCOP(=S)(OCC)SCSP(=S)(OCC)OCC
inactive: [15] | [1] | [2] | [3] | [4] | [5] | [17] | [6] | [7] | [8] | [18] | [9] | [10] | [19] | [11] | [12]

CCOC(=O)Nc1cccc(OC(=O)Nc2ccccc2)c1
inactive: [15] | [2]
